The record followed here is PubChem BioAssay (EPA / NIEHS).

Usually AC50 stands for the concentration at which the activity in the assay is half-maximal.

Active and inactive are the calls of the source. How the source made its calls: active means hit-call score of the fitted dose curve at least 0.9, where 1 is the maximum; inactive means score below 0.9.

Common to all, as to settings: mRNA level, 48 h; actives raise or lower the signal
Read-out in test [1]: Fatty acid synthase (Homo sapiens) (UniProt P49327)
Briefly: LTEA_HepaRG_FASN: Life Technologies and Expression Analysis (LTEA) Assay for Fatty Acid Synthase (FASN) using HepaRG (AID 2283448). The method in brief: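 Differentiated human HepaRG cells were exposed for 48 h in serum-free induction medium to eight half-log concentrations up to 100 uM in 0.5% DMSO, in duplicate. FASN mRNA was quantified by TaqMan qRT-PCR, normalized to ACTB/GAPDH/POLR2A, and fitted bidirectionally against DMSO.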

Read-out in test [2]: Cyclin Dependent Kinase Inhibitor 1A (CDKN1A), CDKN1A (gene 1026)
Briefly: LTEA_HepaRG_CDKN1A: Life Technologies and Expression Analysis (LTEA) Assay for Cyclin Dependent Kinase Inhibitor 1A (CDKN1A) using HepaRG (AID 2283450). The method in brief: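 Gain or loss of CDKN1A transcript is scored by bidirectional fitting against 0.5% DMSO vehicle. Human HepaRG cultures receive chemicals for 48 h across an 8-point series peaking at 100 uM; expression comes from qRT-PCR.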

Read-out in test [3]: Cyclin D1 (CCND1), CCND1 (gene 595)
As to the kind of experiment: LTEA_HepaRG_CCND1: Life Technologies and Expression Analysis (LTEA) Assay for Cyclin D1 (CCND1) using HepaRG (AID 2283451). The method in brief:
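Expression change is measured by qRT-PCR in HepaRG cells after 48 h treatment across eight concentrations topping at 100 uM, with duplicate wells and DMSO (0.5%) serving as baseline for bidirectional fitting.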

Read-out in test [4]: catalase (CAT), CAT (gene 847)
As to the kind of experiment: LTEA_HepaRG_CAT: Life Technologies and Expression Analysis (LTEA) Assay for catalase (CAT) using HepaRG (AID 2283452). The method in brief:
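HepaRG cells in serum-free induction medium, 0.5% DMSO vehicle, exposed 48 h in duplicate over 8 half-log concentrations from 100 uM. CAT mRNA measured by qRT-PCR, normalized to ACTB, GAPDH, POLR2A; bidirectional fit versus DMSO.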

Read-out in test [5]: flavin-containing dimethylaniline monooxygenases 3 (FMO3), FMO3 (gene 2328)
Briefly: LTEA_HepaRG_FMO3: Life Technologies and Expression Analysis (LTEA) Assay for flavin-containing dimethylaniline monooxygenases 3 (FMO3) using HepaRG (AID 2283453). The method in brief:
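HepaRG, 48 h exposure, 8-pt half-log series from 100 uM, 0.5% DMSO vehicle, duplicates; FMO3 transcript by Fluidigm TaqMan qRT-PCR, housekeeping-normalized; gain/loss fit vs DMSO.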

Read-out in test [6]: Cytochrome P450 (CYP1A1), CYP1A1 (gene 1543)
Briefly: LTEA_HepaRG_CYP1A1: Life Technologies and Expression Analysis (LTEA) Assay for Cytochrome P450 (CYP1A1) using HepaRG (AID 2283454). The method in brief:
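Using HepaRG cultures with 0.5% DMSO as vehicle, eight-concentration exposures (max 100 uM) lasted 48 h. Transcript levels were measured by TaqMan qRT-PCR and normalized to ACTB, GAPDH and POLR2A.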

Read-out in test [7]: CFLAR gene, CFLAR (gene 8837)
Briefly: LTEA_HepaRG_CFLAR: Life Technologies and Expression Analysis (LTEA) Assay for CFLAR gene using HepaRG (AID 2283455). The method in brief:
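Differentiated HepaRG cells in serum-free induction medium were exposed 48 h in duplicate to eight half-log concentrations up to 100 uM in 0.5% DMSO; mRNA measured by TaqMan qRT-PCR, normalized to ACTB, GAPDH, POLR2A; bidirectional fitting versus DMSO.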

Read-out in test [8]: growth arrest and DNA damage 45 (GADD45A), GADD45A (gene 1647)
As to the kind of experiment: LTEA_HepaRG_GADD45A: Life Technologies and Expression Analysis (LTEA) Assay for growth arrest and DNA damage 45 (GADD45A) using HepaRG (AID 2283458). The method in brief:
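Differentiated HepaRG cells were exposed in duplicate for 48 h in serum-free induction medium to 8-point half-log concentrations up to 100 uM in 0.5% DMSO. GADD45A mRNA was measured by TaqMan qRT-PCR, normalized to ACTB, GAPDH and POLR2A, with bidirectional fitting versus DMSO.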

Read-out in test [9]: Forkhead box O3 (FOXO3), FOXO3 (gene 2309)
Briefly: LTEA_HepaRG_FOXO3: Life Technologies and Expression Analysis (LTEA) Assay for Forkhead box O3 (FOXO3) using HepaRG (AID 2283459). The method in brief: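 Differentiated human HepaRG cells, 48 h post-plating, exposed in duplicate for 48 h in serum-free induction medium; 8-point half-log series from 100 uM in 0.5% DMSO. FOXO3 mRNA by TaqMan qRT-PCR, normalized to ACTB/GAPDH/POLR2A; bidirectional fit versus DMSO.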

Read-out in test [10]: ABC Transporter (ABCB1), ABCB1 (gene 5243)
Briefly: LTEA_HepaRG_ABCB1: Life Technologies and Expression Analysis (LTEA) Assay for ABC Transporter (ABCB1) using HepaRG (AID 2283460). The method in brief: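 HepaRG cells exposed in duplicate for 48 h in serum-free induction medium to eight half-log concentrations up to 100 uM in 0.5% DMSO. ABCB1 mRNA quantified by qRT-PCR, normalised to ACTB, GAPDH and POLR2A; fitted bidirectionally versus DMSO.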

Read-out in test [11]: growth arrest and DNA damage 45 (GADD45B), GADD45B (gene 4616)
Briefly: LTEA_HepaRG_GADD45B: Life Technologies and Expression Analysis (LTEA) Assay for growth arrest and DNA damage 45 (GADD45B) using HepaRG (AID 2283461). The method in brief: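 Human HepaRG monolayers receive chemicals for 48 h at eight half-log concentrations, highest 100 uM, in 0.5% DMSO. Expression is measured by TaqMan qRT-PCR and normalized to ACTB, GAPDH and POLR2A.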

Read-out in test [12]: ABC Transporter (ABCC3), ABCC3 (gene 8714)
As to the kind of experiment: LTEA_HepaRG_ABCC3: Life Technologies and Expression Analysis (LTEA) Assay for ABC Transporter (ABCC3) using HepaRG (AID 2283462). The method in brief: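 Transcriptional change of ABCC3 in HepaRG after 48 h treatment, determined by qRT-PCR normalized to endogenous controls. Concentrations spanned eight half-log steps to 100 uM in 0.5% DMSO.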

Read-out in test [13]: ABC Transporter (ABCB11), ABCB11 (gene 8647)
Briefly: LTEA_HepaRG_ABCB11: Life Technologies and Expression Analysis (LTEA) Assay for ABC Transporter (ABCB11) using HepaRG (AID 2283463). The method in brief:
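Differentiated human HepaRG cells in serum-free induction medium, dosed in duplicate for 48 h. Eight-point half-log series from 100 uM in 0.5% DMSO; ABCB11 mRNA by qRT-PCR, normalized to ACTB, GAPDH, POLR2A, fitted bidirectionally versus DMSO.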

Read-out in test [14]: Broad substrate specificity ATP-binding cassette transporter ABCG2 (Homo sapiens) (UniProt Q9UNQ0)
As to the kind of experiment: LTEA_HepaRG_ABCG2: Life Technologies and Expression Analysis (LTEA) Assay for ABC Transporter (ABCG2) using HepaRG (AID 2283465). The method in brief:
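Differentiated HepaRG cells were exposed for 48 h in serum-free induction medium to 8 half-log concentrations, top 100 uM, in 0.5% DMSO. ABCG2 mRNA was measured by qRT-PCR, normalized to ACTB, GAPDH and POLR2A, with bidirectional fitting versus DMSO.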

Read-out in test [15]: ATP-citrate lyase (ACLY), ACLY (gene 47)
Briefly: LTEA_HepaRG_ACLY: Life Technologies and Expression Analysis (LTEA) Assay for ATP-citrate lyase (ACLY) using HepaRG (AID 2283466). In a few lines:
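Differentiated HepaRG cells exposed 48 h in serum-free induction medium to eight half-log concentrations up to 100 uM in 0.5% DMSO, duplicates. Transcript measured by Fluidigm TaqMan qRT-PCR, normalized to ACTB, GAPDH, POLR2A; bidirectional fit versus DMSO.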

Read-out in test [16]: Peroxisomal acyl-coenzyme A oxidase 1 (ACOX1) gene, ACOX1 (gene 51)
Briefly: LTEA_HepaRG_ACOX1: Life Technologies and Expression Analysis (LTEA) Assay for Peroxisomal acyl-coenzyme A oxidase 1 (ACOX1) gene using HepaRG (AID 2283467). The method in brief:
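HepaRG cells, plated 48 h then switched to serum-free induction medium, were exposed in duplicate for 48 h to 8-point half-log concentrations up to 100 uM in 0.5% DMSO. ACOX1 mRNA was measured by qRT-PCR, normalized to ACTB/GAPDH/POLR2A, and fitted bidirectionally versus DMSO.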

Read-out in test [17]: Cyclin D2 (CCND2), CCND2 (gene 894)
Briefly: LTEA_HepaRG_CCND2: Life Technologies and Expression Analysis (LTEA) Assay for Cyclin D2 (CCND2) using HepaRG (AID 2283449).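 Further: CCND2 transcript measured by TaqMan qRT-PCR and normalised to three housekeeping genes.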 In a few lines:
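Chemicals in 0.5% DMSO, eight half-log concentrations from 100 uM top, were applied in duplicate for 48 h to human HepaRG cells in serum-free induction medium. CCND2 mRNA by TaqMan qRT-PCR, normalised to ACTB/GAPDH/POLR2A; bidirectional fit versus DMSO.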

Sequence of Broad substrate specificity ATP-binding cassette transporter ABCG2 (Homo sapiens) (Q9UNQ0 whole entry, looked up): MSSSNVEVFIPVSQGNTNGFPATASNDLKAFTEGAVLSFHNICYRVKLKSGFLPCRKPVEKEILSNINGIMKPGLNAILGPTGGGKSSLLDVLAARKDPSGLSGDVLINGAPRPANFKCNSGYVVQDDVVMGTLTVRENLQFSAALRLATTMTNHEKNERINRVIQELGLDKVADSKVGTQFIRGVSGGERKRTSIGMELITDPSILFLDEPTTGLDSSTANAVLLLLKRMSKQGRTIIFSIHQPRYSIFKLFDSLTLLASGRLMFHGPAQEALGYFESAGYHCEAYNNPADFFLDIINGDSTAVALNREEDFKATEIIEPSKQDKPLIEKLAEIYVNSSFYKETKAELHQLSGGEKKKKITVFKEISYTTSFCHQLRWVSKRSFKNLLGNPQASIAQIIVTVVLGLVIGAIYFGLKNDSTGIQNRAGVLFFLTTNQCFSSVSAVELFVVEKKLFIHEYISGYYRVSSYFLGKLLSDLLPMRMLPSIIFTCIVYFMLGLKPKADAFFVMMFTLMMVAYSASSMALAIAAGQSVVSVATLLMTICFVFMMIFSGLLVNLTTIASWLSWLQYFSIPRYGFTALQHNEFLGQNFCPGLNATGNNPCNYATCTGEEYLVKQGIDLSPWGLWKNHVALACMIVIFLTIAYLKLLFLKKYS
Sequence of Fatty acid synthase (Homo sapiens) (P49327 whole entry, looked up): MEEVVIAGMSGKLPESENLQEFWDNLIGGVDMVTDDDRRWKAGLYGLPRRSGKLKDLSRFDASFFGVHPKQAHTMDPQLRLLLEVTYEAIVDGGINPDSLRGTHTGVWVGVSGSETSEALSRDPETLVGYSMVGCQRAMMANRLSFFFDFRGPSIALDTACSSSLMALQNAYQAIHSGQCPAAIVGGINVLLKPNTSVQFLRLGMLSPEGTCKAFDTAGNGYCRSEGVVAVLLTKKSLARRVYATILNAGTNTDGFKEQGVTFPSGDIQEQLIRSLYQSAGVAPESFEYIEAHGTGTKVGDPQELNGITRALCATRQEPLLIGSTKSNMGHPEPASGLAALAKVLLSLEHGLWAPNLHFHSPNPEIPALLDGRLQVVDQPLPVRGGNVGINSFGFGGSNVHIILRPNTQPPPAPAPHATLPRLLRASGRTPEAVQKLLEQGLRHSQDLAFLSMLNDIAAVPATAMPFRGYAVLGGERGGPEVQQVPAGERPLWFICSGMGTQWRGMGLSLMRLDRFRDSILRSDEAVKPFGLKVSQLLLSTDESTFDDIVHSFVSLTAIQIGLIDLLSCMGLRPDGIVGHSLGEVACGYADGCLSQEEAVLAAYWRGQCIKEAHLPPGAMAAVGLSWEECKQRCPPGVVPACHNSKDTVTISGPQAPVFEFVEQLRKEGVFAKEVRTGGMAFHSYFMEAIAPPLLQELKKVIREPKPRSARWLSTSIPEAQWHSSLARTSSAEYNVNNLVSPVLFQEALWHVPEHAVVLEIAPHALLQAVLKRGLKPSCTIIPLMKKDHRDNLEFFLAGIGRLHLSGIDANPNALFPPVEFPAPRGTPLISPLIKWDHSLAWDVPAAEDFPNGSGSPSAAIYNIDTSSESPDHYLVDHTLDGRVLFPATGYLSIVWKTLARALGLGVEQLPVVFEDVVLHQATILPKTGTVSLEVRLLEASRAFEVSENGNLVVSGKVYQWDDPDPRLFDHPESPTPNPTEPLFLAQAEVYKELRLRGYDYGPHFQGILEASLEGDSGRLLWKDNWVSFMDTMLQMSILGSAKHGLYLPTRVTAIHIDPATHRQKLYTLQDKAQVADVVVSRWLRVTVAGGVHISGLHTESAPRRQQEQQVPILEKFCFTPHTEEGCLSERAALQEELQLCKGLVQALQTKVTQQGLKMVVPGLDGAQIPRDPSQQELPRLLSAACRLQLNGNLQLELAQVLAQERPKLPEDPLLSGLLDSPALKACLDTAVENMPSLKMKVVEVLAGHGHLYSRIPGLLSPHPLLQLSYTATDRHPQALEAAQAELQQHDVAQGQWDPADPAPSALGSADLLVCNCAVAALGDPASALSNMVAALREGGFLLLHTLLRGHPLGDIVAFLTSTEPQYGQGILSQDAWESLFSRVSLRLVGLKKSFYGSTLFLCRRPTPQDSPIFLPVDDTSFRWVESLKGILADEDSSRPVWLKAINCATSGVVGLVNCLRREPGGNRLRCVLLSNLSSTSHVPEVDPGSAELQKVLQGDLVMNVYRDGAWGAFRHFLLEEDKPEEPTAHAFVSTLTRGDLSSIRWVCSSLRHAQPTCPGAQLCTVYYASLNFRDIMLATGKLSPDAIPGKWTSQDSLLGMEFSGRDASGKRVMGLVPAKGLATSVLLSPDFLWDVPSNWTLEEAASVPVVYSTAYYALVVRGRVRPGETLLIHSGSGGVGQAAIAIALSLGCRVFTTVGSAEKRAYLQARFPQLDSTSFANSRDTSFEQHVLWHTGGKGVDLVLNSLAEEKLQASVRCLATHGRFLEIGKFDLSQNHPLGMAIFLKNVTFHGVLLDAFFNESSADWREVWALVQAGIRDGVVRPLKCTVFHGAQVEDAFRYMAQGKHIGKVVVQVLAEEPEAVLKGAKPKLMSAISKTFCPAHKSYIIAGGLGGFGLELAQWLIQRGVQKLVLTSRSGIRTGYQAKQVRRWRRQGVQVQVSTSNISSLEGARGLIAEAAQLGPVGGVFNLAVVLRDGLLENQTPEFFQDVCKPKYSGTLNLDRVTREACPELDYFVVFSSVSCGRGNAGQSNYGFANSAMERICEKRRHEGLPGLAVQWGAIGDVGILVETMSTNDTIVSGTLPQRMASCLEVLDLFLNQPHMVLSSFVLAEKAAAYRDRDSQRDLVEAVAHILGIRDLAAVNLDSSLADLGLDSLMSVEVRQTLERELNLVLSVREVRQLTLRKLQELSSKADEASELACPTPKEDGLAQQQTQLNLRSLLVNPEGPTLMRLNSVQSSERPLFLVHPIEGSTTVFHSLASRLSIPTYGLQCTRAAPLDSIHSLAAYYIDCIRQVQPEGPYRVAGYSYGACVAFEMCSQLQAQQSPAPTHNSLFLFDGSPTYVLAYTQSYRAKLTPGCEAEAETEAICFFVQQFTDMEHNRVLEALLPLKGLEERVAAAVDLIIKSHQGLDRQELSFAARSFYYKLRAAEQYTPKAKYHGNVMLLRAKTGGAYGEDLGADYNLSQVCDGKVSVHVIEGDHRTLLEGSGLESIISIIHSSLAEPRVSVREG

As to `C[C@]12CCC(=O)C=C1CC[C@@H]1[C@@H]2CC[C@]2(C)C(=O)CC[C@@H]12`, the AC50 in [1] is 82.7 µM (active); in test [8], 50 µM (active); in test [10], 17.1 µM (active); in [13], 2.67 µM (active); in [14], 19.7 µM (active); in [15], 88.9 µM (active). Besides, the compound was called inactive in [2], in test [3], in test [4], in test [5], in test [6] and in [7]. The compound was called inactive in test [9], in test [11], in [12] and in test [16].
On to `Cc1cc(-c2ccc(N)c(C)c2)ccc1N`, for which the AC50 is 25.1 µM (active) in test [1]; 25.1 µM (active) in test [5]; 20.3 µM (active) in [6]; 18 µM (active) in test [9]; 50 µM (active) in test [11]; 22.4 µM (active) in [13]. Also, the compound was classed as inactive in [17], in test [2], in [3], in test [4], in [7] and in test [8]. Further, the call in test [10], in test [12], in test [14], in test [15] and in [16] was inactive.
For `CC(C)(O)C(=O)Nc1ccc([N+](=O)[O-])c(C(F)(F)F)c1`, the outcome in test [1], in test [2], in test [3], in test [4], in test [5] and in test [7] was inactive. In addition, the compound was classed as inactive in test [8], in test [9], in test [10], in test [11], in test [13] and in test [14]. Moreover, the outcome in [15] and in test [16] was inactive. Further, the AC50 in test [17] was 0.0398 µM (active); in test [6], 0.0423 µM (active).
